Assay results: PubChem BioAssay (NCATS)
Results filed as inconclusive are left out. Activity calls are given as the source filed them. Calls come from the whole dose curve; as a rule, active = well fitted cell-killing curve with a large enough effect; inconclusive = small, poorly fitted or top-dose-only effect, or effect the other way; inactive = flat fitted curve, though single readings scatter. Where a SMILES comes first, the peptide text is derived from it. [ ]: non-standard residue; d: D form. ξ: configuration not given here. ξPhe(βξ-Me) = CC(c1ccccc1)C(N)C(=O)O; ξLac(3-iPr) = CC(C)CC(O)C(=O)O; NMeV = CN[CH](C(=O)O)C(C)C; GABA = NCCCC(=O)O; βAla = NCCC(=O)O

These molecules were tested on CASKI (assay: Primary qHTS to identify gynecologic anti-cancer compounds using libraries of approved drugs and bioactive compounds (AID 1345084; note: nearly all actives have a fitted effect of over 55% in size)). Details: Gynecologic cancer cell panel viability, ATPlite luminescence, 48 h; series mostly up to 57.5 µM; activity change, negative = cytotoxicity: at the top concentration.
Procedure, shortened: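 Cells, 1,000 per well, were allowed to settle for 16 h at 37 C before compound addition. Five concentrations were tested for 48 h, and viability was read by ATPlite luminescence after 15 min at room temperature.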
% is set by controls: 0 for no effect and ±100 for the full control effect.

Compound	activity change, negative = cytotoxicity
CC1NC(=O)CCCNC(=O)C(Cc2c[nH]c3ccccc23)NC(=O)C(C)NC(=O)C(C(C)C)NC(=O)C(C(C)c2ccccc2)NC(=O)C(C(C)C)NC1=O (stereo not drawn) (cyclo([GABA]AV[ξPhe(βξ-Me)]VAW); configuration not given here)	12.2% [at 25.3 µM] (inactive)
C/C=C(\C)C(=O)O[C@@H]1CC2[C@@H](CC=C3C[C@@H](O[C@H]4C[C@H](OC)[C@H](O[C@H]5C[C@H](OC)[C@H](O[C@@H]6O[C@H](C)[C@@H](O[C@H]7C[C@H](OC)[C@H](O[C@@H]8O[C@H](CO)[C@@H](O)[C@H](O)[C@H]8O)[C@@H](C)O7)[C@H](OC)[C@H]6O)[C@@H](C)O5)[C@@H](C)O4)CC[C@@]32C)[C@@]2(O)CC[C@H](C(C)=O)[C@@]12C (some centres not stated)	2.06% [at 6.55 µM] (inactive)
COc1c(/C=C/C(C)(C)O)ccc2c1C(=O)OCc1cc(C)cc(O)c1O2	-26.1% [at 38.5 µM] (inactive)
CCOCc1cc(OC)c(-c2ccc(C[C@H](NC(=O)c3c(F)cccc3F)C(=O)O)cc2)c(OC)c1	-0.764% (inactive)
Cc1nc([C@](C)(O)CO)sc1-c1cnc(N)c(O[C@H](C)c2cc(F)ccc2-n2nccn2)c1	-2.27% (inactive)
OC[C@H]1O[C@@H](O[C@H]2[C@H](OCc3ccccc3)O[C@H](CO[C@@H]3OC[C@@H](O)[C@H](O)[C@H]3O)[C@@H](O)[C@@H]2O)[C@H](O)[C@@H](O)[C@@H]1O	8.71% [at 25.3 µM] (inactive)
CC1(C)C[C@H](O)C[C@@]2(C)OC(=O)C=C12	-16.6% (inactive)
C=C(C(=O)O)C1CC2=C(C)CCCC2(C)C[C@@H]1O (some centres not stated)	18.3% (inactive)
CC[C@@](C)(Nc1ccnc(-c2c[nH]c3ncccc23)n1)C(=O)NCC(F)(F)F	9.7% (inactive)
COc1ccc(-c2c(-c3cc(C(=O)O)ccn3)ncn2C)cc1	19.6% (inactive)
Cc1nc(C)c(-c2ccc(C3CCC(CC(=O)O)CC3)cc2)nc1C(N)=O (configuration not stated)	6.56% (inactive)
CC(C)CC1OC(=O)C2CCCN2C(=O)CCNC(=O)C(Cc2ccccc2)NC(=O)C(C(C)C)N(C)C(=O)C(C(C)C)N(C)C1=O (configuration not stated) (cyclo([ξLac(3-iPr)][NMeV][NMeV]F[βAla]P); configuration not given here)	-4.07% [at 25.3 µM] (inactive)
C=C1C(O)C[C@@H]2C(C(=O)O)=CO[C@@H](O[C@@H]3O[C@H](CO)[C@@H](O)[C@H](O)[C@H]3OC(=O)c3ccc(O)cc3)[C@H]12 (some centres not stated)	-2.37% [at 25.3 µM] (inactive)
CC(O)CCC1C(CO[C@@H]2O[C@H](CO)[C@@H](O)[C@H](O)[C@H]2O)CC(O)CC1(C)C (some centres not stated)	0.952% [at 38.5 µM] (inactive)
CC1=C2C(O)C(=O)OC(c3ccoc3)C2(C)CCC1O (configuration not stated)	0.359% (inactive)
O=C(Nc1ccccc1-c1cn2c(CN3CCNCC3)csc2n1)c1ccc2ccccc2n1	-0.97% (inactive)
COC(=O)CC(C)(O)CC(=O)OCc1ccc(O[C@@H]2O[C@H](CO)[C@@H](O)[C@H](O)[C@H]2O)cc1 (some centres not stated)	-6.55% [at 25.3 µM] (inactive)
